Compound activity from PubChem.
CF NFkB inh: inhibitors of PAF-induced NF-kB signaling, primary screen, cell-based, GFP fluorescence, uHTS; KKLEB NF-kB-GFP reporter, GFP fluorescence overnight; AID 588850, 2011; 360,000 compounds, 0.86% hits; inhibition, % at 5 µM;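 active = at least 50% inhibition at 5 µM, scaled per plate between neutral and stimulator controls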;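 note: PAF is a Pseudomonas aeruginosa culture filtrate used as stimulus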
Peg3 promoter: Peg3 promoter-driven luciferase inhibitors, primary screen, cell-based, HeLa, luciferase luminescence | HeLa PEG-Prom luciferase reporter, overnight | inhibition, % at 20 µM | 360,000 compounds, 1.7% hits;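 active = inhibition of at least 50% at 20 µM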
KKLEB cytotox: cytotoxicity in KKLEB CF airway cells, primary screen, cytotoxicity control for CF NF-kB inhibitor project, cell-based, uHTS, fluorescence assay plates; 360,000 compounds, 0.36% hits; KKLEB CF airway cells viability, ATPlite luminescence, overnight; hits give low values; cells stimulated with P. aeruginosa culture filtrate; AID 602141, 2011; activity change (cytotoxicity), % at 5 µM;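 active = corrected activity change at or below -50% at 5 µM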
HIF-2a block: HIF-2a reporter inhibitors, primary screen, luminescence, 786-0 RCC cells. 786-0 RCC cells HIF-2a reporter, luciferase luminescence, overnight. inhibition, % at 18.8 µM. 360,000 compounds, 0.72% hits. AID 624352, 2012;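 active = inhibition of the luminescence signal of 40% or more relative to plate controls, in a single-dose primary screen at 18.75 µM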
Shn3 inh set2: reduction of Shn3 3'UTR firefly luciferase signal, primary screen, Schnurri-3 inhibitor project, cell-based, Clone20 osteoblasts, set 2; Clone20 osteoblast Shn3 3'UTR firefly luciferase, 24 h; inhibition, % at 12.5 µM; 360,000 compounds, 0.52% hits; AID 588674, 2011;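 active = mean inhibition of at least 75% with every replicate also reaching 75%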
EBV LMP1 NFkB: EBV LMP1-driven NF-kappaB luciferase reporter inhibitors, primary screen, cell-based, luminescence, single point | inhibition, % at 12.5 µM | LMP1-induced NF-kappaB luciferase reporter cells | 350,000 compounds, 0.69% hits | AID 504558, 2011; in the data active = inhibition above about 41%
Large screens that a line does not name were inactive. Shown are actives, neighbours in structure and some others; about 2.9% of the full set was active somewhere.

CCN(CC)c1ccc(/C=C2/SC(=O)N(C(C)C)C2=O)o1	Shn3 inh set2 96
C=CCNC(=O)c1onc(CSc2ccccc2CC)c1C(=O)O	none
COc1ccc(CNC(=O)Nc2nc(C(N)Cc3ccc(C(F)(F)F)cc3)cs2)cc1 (centres undefined)	Peg3 promoter 95 (no result: EBV LMP1 NFkB)
Cc1cc(N2CCN(C)CC2)nc2ccc(NC(=S)N3CCN(c4ccc(F)cc4)CC3)cc12	Peg3 promoter 66
O=C(COc1ccc(C(=O)c2ccccc2)cc1)NCC(=O)Nc1ccccc1Br	none
COc1cccc(/C=N/Nc2ncnc3c2ncn3Cc2ccccc2)c1O	Shn3 inh set2 90, EBV LMP1 NFkB 78
CCCCNC(=O)C1(C)CCN1C(=O)c1cc(F)ccc1C (centres undefined)	none (no result: EBV LMP1 NFkB)
Cc1ccc2c(c1)c1c(n2CC(O)CNC2CCCC2)CCCC1 (centres undefined)	Peg3 promoter 61
Cc1cc(C)nc(NC(=O)c2cc([N+](=O)[O-])cc([N+](=O)[O-])c2)n1	none
CCOC(=O)c1c(NC(=O)CSc2nnnn2-c2ccccc2)sc2c1CC(C)(C)NC2(C)C	Peg3 promoter 55
S=C(Nc1ccc(Cl)c(Cl)c1)NC1CCN(Cc2ccccc2)CC1	Peg3 promoter 93.3
COc1ccc(C(=O)NCCN(C)C)c2nc3ccccc3cc12	Peg3 promoter 92, Shn3 inh set2 93
Cc1ccc(C(=O)NCCCc2ccccc2)c(C)c1	none
COc1cc2c3c(cccc3c1)C(=O)N(CCN1CCCC1)C2=O	Peg3 promoter 102
Cc1ccc(Nc2cc(C)nn2-c2nc(C)cc(C)n2)cc1	none
CC1(Cc2ccc(OC(F)(F)F)cc2)C(=O)Nc2c(Cl)ccc(Cl)c21 (centres undefined)	none (no result: EBV LMP1 NFkB)
Cc1ccc2c(c1)N(C)/C(=C/c1cccc[n+]1C)S2	Shn3 inh set2 87.5
NC(Cc1ccc(Cl)cc1)c1csc(NC(=O)NCCc2ccccc2)n1 (centres undefined)	Peg3 promoter 96 (no result: EBV LMP1 NFkB)
Cc1cc2oc(=O)cc(CN3CCCCC3C)c2cc1C(C)C (centres undefined)	none
CC1(C)Nc2ccccc2C(=O)N1c1ccccc1	EBV LMP1 NFkB 61.8
CCOC(=O)C(NC(=O)NCc1ccc(OC)cc1)(OCC)C(F)(F)F (centres undefined)	none
CC1CCCC(C)N1CCCNC(=O)c1cc2c(s1)-c1ccccc1OC2 (centres undefined)	Peg3 promoter 79
O=C(Cc1cccc2ccccc12)N/N=C/c1ccc(Sc2nc3ccccc3s2)o1	none
Cc1ccccc1CSc1nnc([C@@H]2CCCN2)o1	EBV LMP1 NFkB 53
CC(=O)N1c2ccc(S(=O)(=O)N3CCC(C(=O)N4CCN(c5cc(Cl)ccc5C)CC4)CC3)cc2CC1C (centres undefined)	Shn3 inh set2 89
Cc1ccc(NC(=O)CSc2nc3ccccc3c3nc(CCn4cncc4C)nn23)c(C)c1	Peg3 promoter 96
CCOC(=O)Cc1c(C)nc2c(-c3cccc(Br)c3)c[nH]n2c1=O	Peg3 promoter 58
CCCn1c(=O)c2c(ncn2C)n(CCC)c1=O	none
Cc1cccc(NC(=O)c2cc3c(=O)n4ccccc4nc3n(CC(C)C)c2=N)c1	Peg3 promoter 54
CCCCOC(=O)c1ccc(NC(=O)COC(=O)c2ccc3ncsc3c2)cc1	none
COc1ccc(S(=O)(=O)N2Cc3ccccc3CC2C(=O)O)cc1 (centres undefined)	none
NC(=O)COC(=O)c1ccc(-c2ccccc2)cc1	none
O=C(O)c1ccc(S(=O)(=O)NN=Cc2c[nH]c3ccccc23)cc1	none
CCCS(=O)(=O)Nc1ccc(Nc2c3ccccc3nc3ccccc23)c(OC)c1	Shn3 inh set2 88, EBV LMP1 NFkB 43
COC(=O)C1=C(C)N(Cc2ccccc2)C(=NCc2cc(OC)c(OC)c(OC)c2)N[C@H]1c1ccccc1	none (no result: CF NFkB inh, Peg3 promoter, KKLEB cytotox, HIF-2a block)
COC(=O)c1ccc(-c2nn(C)c(=O)c3ccccc23)cc1	none
Cc1ccc(CNC(=O)CSc2nc3c(sc4ccccc43)c(=O)n2CCCN2CCCC2)cc1	Peg3 promoter 109
O=C(CN1CC(=O)Oc2ccccc21)OCC(=O)c1cccc(Br)c1	none
Cc1cccc(-c2c3c(=O)n(C)c(=O)n(C)c3c3nnc4ccccc4n23)c1	none
CC(C)(C)c1cc(C(=O)NNC(=O)Nc2cccc(Cl)c2)n(Cc2ccccc2)n1	EBV LMP1 NFkB 53
Clc1nc(-c2ccccc2)c2ccccc2n1	none
CSc1nc(NCCN(C)C)c2sc3nc(-c4ccco4)c4c(c3c2n1)CCC4	Peg3 promoter 106
COc1cccc(/C=C2\SC(=S)N(CCCC(=O)N3CCCCC3)C2=O)c1	Peg3 promoter 53, HIF-2a block 67
CC(=O)N1CCCc2cc(S(=O)(=O)N3CCCC(C(=O)N4CCN(c5ccccc5)CC4)C3)ccc21 (centres undefined)	none
